# In paper PMC8384837, “Expanding the binding specificity for RNA recognition by a PUF domain”:
# Where a chain is given by its changes, count along the chain named.
# Key:
# Test in all cases: yeast three-hybrid, YBZ-1, SC-Leu-His + 0.5 mM 3-AT, 4 days
# Settings in all cases: tags: N-Gal4 AD-HA kept; label: inside an RPR1-promoter hybrid RNA with tandem MS2 sites; ssRNA
# PUM1 PUF domain R8-RHG = PUM1 PUF domain R8-RHG (Homo sapiens, UniProt Q14671 828-1176, N1122R;Y1123H;Q1126G)
# Outline: (§1)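 Sequencing with Illumina followed PCR amplification of the repeat regions from transformants grown four days on SC-Leu (input) or SC-Leu-His + 0.5 mM 3-AT (selection). The transformants were strain YBZ-1 with a LexA–MS2 coat fusion and a HIS3 reporter, carrying Pumilio-1 PUF domain libraries and matching RNA elements. The interaction score is the log change in variant frequency from input to selection, computed in log2 with a pseudocount of 1 for absent variants.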
# PUM1 PUF domain R6-RFC = target: T1, PUM1 PUF domain R6-RFC (Homo sapiens, UniProt Q14671 828-1176, N1043R;Y1044F;Q1047C)
# T1 sequence: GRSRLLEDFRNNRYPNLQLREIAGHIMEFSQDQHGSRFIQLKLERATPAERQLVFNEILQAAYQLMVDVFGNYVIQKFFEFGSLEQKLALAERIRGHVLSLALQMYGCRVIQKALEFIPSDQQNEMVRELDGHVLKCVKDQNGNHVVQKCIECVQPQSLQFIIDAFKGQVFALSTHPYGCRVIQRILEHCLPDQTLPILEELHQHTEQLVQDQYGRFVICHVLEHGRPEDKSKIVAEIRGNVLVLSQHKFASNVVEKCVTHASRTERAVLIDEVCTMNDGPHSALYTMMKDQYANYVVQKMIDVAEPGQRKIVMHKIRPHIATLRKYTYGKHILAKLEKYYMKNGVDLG
# Outline: as §1
# PUM1 PUF domain R4-APT = PUM1 PUF domain R4-APT (Homo sapiens, UniProt Q14671 828-1176, N971A;H972P;Q975T)
# Outline: as §1
# PUM1 PUF domain R4-VNN = PUM1 PUF domain R4-VNN (Homo sapiens, UniProt Q14671 828-1176, N971V;H972N;Q975N)
# Outline: as §1
# PUM1 PUF domain R4-DHC = PUM1 PUF domain R4-DHC (Homo sapiens, UniProt Q14671 828-1176, N971D;Q975C)
# Outline: as §1
# PUM1 PUF domain R8-QFQ = PUM1 PUF domain R8-QFQ (Homo sapiens, UniProt Q14671 828-1176, N1122Q;Y1123F)
# Outline: as §1
# PUM1 PUF domain R6-LYS = target: T2, PUM1 PUF domain R6-LYS (Homo sapiens, UniProt Q14671 828-1176, N1043L;Q1047S)
# T2 sequence: T1 sequence with R216L, F217Y, C220S
# Outline: as §1
# PUM1 PUF domain R3-TWW = PUM1 PUF domain R3-TWW (Homo sapiens, UniProt Q14671 828-1176, C935T;R936W;Q939W)
# Outline: as §1
# PUM1 PUF domain R3-APL = PUM1 PUF domain R3-APL (Homo sapiens, UniProt Q14671 828-1176, C935A;R936P;Q939L)
# Outline: as §1
# PUM1 PUF domain R4-SRL = PUM1 PUF domain R4-SRL (Homo sapiens, UniProt Q14671 828-1176, N971S;H972R;Q975L)
# Outline: as §1
# PUM1 PUF domain R4-YRL = PUM1 PUF domain R4-YRL (Homo sapiens, UniProt Q14671 828-1176, N971Y;H972R;Q975L)
# Outline: as §1
# PUM1 PUF domain R5-QRK = PUM1 PUF domain R5-QRK (Homo sapiens, UniProt Q14671 828-1176, C1007Q;Q1011K)
# Outline: as §1
# PUM1 PUF domain R5-RHQ = PUM1 PUF domain R5-RHQ (Homo sapiens, UniProt Q14671 828-1176, C1007R;R1008H)
# Outline: as §1
# PUM1 PUF domain R3-RRC = PUM1 PUF domain R3-RRC (Homo sapiens, UniProt Q14671 828-1176, C935R;Q939C)
# Outline: as §1
sequence,measurement,setting,value
GGCUAGAACUAGUGGAUCCCCCGGCGCCCGGCGGCUCGAGCCCGGGUAAGCGUAAAUAGUCUGCAUGCCGCCGGGCGCCAUGCCUGCAGGUCGACUCUAGAAAACAUG,binding signal,PUM1 PUF domain R8-RHG,4.32 log2 enrichment (interaction score)
GGCUAGAACUAGUGGAUCCCCCGGCGCCCGGCGGCUCGAGCCCGGGUAAGUGAAAAUAGUCUGCAUGCCGCCGGGCGCCAUGCCUGCAGGUCGACUCUAGAAAACAUG,binding signal,PUM1 PUF domain R6-RFC,1.2 log2 enrichment (interaction score)
GGCUAGAACUAGUGGAUCCCCCGGCGCCCGGCGGCUCGAGCCCGGGUAAGUGUAUAUAGUCUGCAUGCCGCCGGGCGCCAUGCCUGCAGGUCGACUCUAGAAAACAUG,binding signal,PUM1 PUF domain R4-APT,2.95 log2 enrichment (interaction score)
same,binding signal,PUM1 PUF domain R4-VNN,3.82 log2 enrichment (interaction score)
same,binding signal,PUM1 PUF domain R4-DHC,6.39 log2 enrichment (interaction score)
GGCUAGAACUAGUGGAUCCCCCGGCGCCCGGCGGCUCGAGCCCGGGUAAGUGUAAAUAGUCUGCAUGCCGCCGGGCGCCAUGCCUGCAGGUCGACUCUAGAAAACAUG,binding signal,PUM1 PUF domain R4-APT,4.02 log2 enrichment (interaction score)
same,binding signal,PUM1 PUF domain R8-QFQ,2.91 log2 enrichment (interaction score)
same,binding signal,PUM1 PUF domain R4-DHC,3.99 log2 enrichment (interaction score)
same,binding signal,PUM1 PUF domain R6-LYS,4.98 log2 enrichment (interaction score)
same,binding signal,PUM1 PUF domain R3-TWW,3.61 log2 enrichment (interaction score)
same,binding signal,PUM1 PUF domain R3-APL,3.04 log2 enrichment (interaction score)
same,binding signal,PUM1 PUF domain R4-SRL,3.87 log2 enrichment (interaction score)
same,binding signal,PUM1 PUF domain R4-YRL,3.01 log2 enrichment (interaction score)
same,binding signal,PUM1 PUF domain R5-QRK,2.97 log2 enrichment (interaction score)
same,binding signal,PUM1 PUF domain R8-RHG,4.31 log2 enrichment (interaction score)
same,binding signal,PUM1 PUF domain R6-RFC,4.13 log2 enrichment (interaction score)
GGCUAGAACUAGUGGAUCCCCCGGCGCCCGGCGGCUCGAGCCCGGGUAAGUGUACAUAGUCUGCAUGCCGCCGGGCGCCAUGCCUGCAGGUCGACUCUAGAAAACAUG,binding signal,PUM1 PUF domain R4-DHC,4.45 log2 enrichment (interaction score)
GGCUAGAACUAGUGGAUCCCCCGGCGCCCGGCGGCUCGAGCCCGGGUAAGUGUGAAUAGUCUGCAUGCCGCCGGGCGCCAUGCCUGCAGGUCGACUCUAGAAAACAUG,binding signal,PUM1 PUF domain R5-RHQ,4.24 log2 enrichment (interaction score)
GGCUAGAACUAGUGGAUCCCCCGGCGCCCGGCGGCUCGAGCCCGGGUAAGUGUAAUUAGUCUGCAUGCCGCCGGGCGCCAUGCCUGCAGGUCGACUCUAGAAAACAUG,binding signal,PUM1 PUF domain R3-RRC,3.79 log2 enrichment (interaction score)
same,binding signal,PUM1 PUF domain R3-TWW,1.77 log2 enrichment (interaction score)
